# Results as given in PubChem BioAssay (NCATS).
# Values joined by “and” are separate entries in the source; they are usually repeats but may differ in a detail not shown here. Equal entries are not always repeated. Inconclusive results are not listed. Values without a mark were called inactive. Active and inactive are the calls of the source. Calls follow the shape of the dose curve; as a rule, active = well fitted inhibition curve with a large enough effect; inconclusive = small, poorly fitted or top-dose-only effect; inactive = flat fitted curve, though single readings scatter.
# Tests used:
# Assay in all cases: Cytotoxic Profiling of Annotated Libraries Using Quantitative High-Throughput Screening (AID 1296008); also: nearly all actives have a fitted effect of over 60% in size
# Settings in all cases: Five cell lines viability, CellTiter-Glo ATP luminescence, 48-72 h; max response: stronger effect = lower value
# CRL-7250 = normal cell line; test system: CRL-7250
# Procedure, shortened: (§1)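 Cells exposed to compounds for 48 or 72 hr at 37 degrees Celsius. Viability read as ATP-coupled luminescence with CellTiter-Glo after 10 min at room temperature.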
# HEK293 = test system: HEK293
# Procedure, shortened: as §1
# HaCat = test system: HaCat
# Procedure, shortened: as §1
# KB-3-1 = test system: KB-3-1
# Procedure, shortened: as §1
# NIH3T3 = test system: NIH3T3
# Procedure, shortened: as §1
# % is scaled to controls: 0 for no effect and ±100 for the full control effect; potency is read from the fitted curve at half-maximal effect.
structure (smiles),measurement,setting,value
Cc1cc(C(=O)CN2CCCC2)c(C)n1-c1ccc(F)cc1,max response,CRL-7250,1.13% and -6.04%
same,max response,HEK293,-9.04%
same,max response,HaCat,1.57% and -29%
same,max response,KB-3-1,2.15% and -9.06%
same,max response,NIH3T3,1.34% and -18.5%
Oc1ccc2c3c1O[C@H]1[C@H](N(CCCl)CCCl)CC[C@@]4(O)[C@@H](C2)N(CC2CC2)CC[C@]314,max response,CRL-7250,-3.35%
same,max response,HEK293,0.595%
same,max response,HaCat,-4.26%
same,outcome,KB-3-1,inactive
same,outcome,NIH3T3,inactive
COC(=O)N1CCN(C(=O)Cc2ccc(Cl)c(Cl)c2)[C@@H](CN2CCCC2)C1,max response,CRL-7250,-2.38%
same,max response,HEK293,-9.31%
same,max response,HaCat,-8.83%
same,max response,KB-3-1,-3.66%
same,outcome,NIH3T3,inactive
COC1=CC(=O)O[C@@H](/C=C/c2ccccc2)C1,max response,CRL-7250,-9.99%
same,max response,HEK293,-8.8%
same,outcome,HaCat,inactive
same,outcome,KB-3-1,inactive
same,outcome,NIH3T3,inactive
C=C[C@H]1[C@H](O[C@@H]2O[C@H](CO)[C@@H](O)[C@H](O)[C@H]2O)OC=C2C(=O)OCC[C@H]21,max response,CRL-7250,-1.15%
same,outcome,HEK293,inactive
same,max response,HaCat,1.24%
same,outcome,KB-3-1,inactive
same,outcome,NIH3T3,inactive
C[C@]12CC[C@@H](O)C[C@H]1CC[C@@H]1[C@@H]2CC[C@]2(C)C(=O)CC[C@@H]12,max response,CRL-7250,-3.83%
same,max response,HEK293,-17.8%
same,max response,HaCat,-0.89%
same,outcome,KB-3-1,inactive
same,outcome,NIH3T3,inactive
CCN1C[C@]2(COC(=O)c3ccccc3N3C(=O)C[C@H](C)C3=O)CC[C@H](OC)[C@@]34[C@@H]5C[C@H]6[C@H](OC)[C@@H]5[C@](O)(C[C@@H]6OC)[C@](O)([C@@H](OC)[C@H]23)[C@@H]14,max response,CRL-7250,-0.686%
same,max response,HEK293,2.21%
same,max response,HaCat,-1.58%
same,outcome,KB-3-1,inactive
same,outcome,NIH3T3,inactive
CC(C)=C1CC[C@]23CO[C@H](C2)[C@@](O)(C(=O)O)CCC13 (stereo not given in full),max response,CRL-7250,4.82%
same,outcome,HEK293,inactive
same,max response,HaCat,-7.37%
same,max response,KB-3-1,4.44%
same,max response,NIH3T3,1.86%
C[C@@](O)(COc1ccc(C#N)cc1)C(=O)Nc1ccc(C#N)c(C(F)(F)F)c1,max response,CRL-7250,-2.54%
same,Potency,HEK293,14600 nM (active)
same,outcome,HaCat,inactive
same,max response,KB-3-1,2.83%
same,outcome,NIH3T3,inactive
C=C(C)[C@H]1O[C@H]2CC[C@@]3(C)[C@@](O)(CC[C@H]4[C@@H]5OC(C)(C)[C@H]6C[C@@H]7C(=C)Cc8c(Cl)cc9[nH]c(c5c9c8[C@@]76O)[C@@]43C)[C@]23O[C@@H]3[C@H]1O,max response,CRL-7250,-5.7%
same,outcome,HEK293,inactive
same,max response,HaCat,4.01%
same,outcome,KB-3-1,inactive
same,max response,NIH3T3,-2.87%
COC1CC(OC2CCC3(C=O)C(CCC4C3CCC3(C)C(C5=CC(=O)OC5)CCC43O)C2)OC(C)C1OC1OC(CO)C(O)C(O)C1O (stereo not given),Potency,CRL-7250,96.8 nM (active)
same,Potency,HEK293,193 nM (active)
same,Potency,HaCat,685 nM (active)
same,Potency,KB-3-1,343 nM (active)
same,outcome,NIH3T3,inactive
CC(C)C1(OO)C=C2C(=O)CC3C(C)(C(=O)O)CCCC3(C)C2CC1 (stereo not given),max response,CRL-7250,-0.339%
same,max response,HEK293,2.31%
same,outcome,HaCat,inactive
same,max response,KB-3-1,7.41%
same,outcome,NIH3T3,inactive
CC1=CC2/C=C(\C)CCC(O)C3OC(C)(C)OC3CC(=O)OC23C(=O)NC(CC(C)C)C3C1C (stereo not given),max response,CRL-7250,0.49%
same,max response,HEK293,2.48%
same,outcome,HaCat,inactive
same,outcome,KB-3-1,inactive
same,outcome,NIH3T3,inactive
CO[C@H]1[C@H](O)[C@H](O[C@H]2CC[C@]3(C)C4CC[C@]5(C)[C@H](C6=CC(=O)OC6)CC[C@]5(O)C4CC[C@@H]3C2)O[C@@H](C)[C@@H]1O (stereo not given in full),Potency,CRL-7250,25.2 nM (active)
same,Potency,HEK293,22.4 nM (active)
same,Potency,HaCat,2240 nM (active)
same,Potency,KB-3-1,89.3 nM (active)
same,outcome,NIH3T3,inactive
C=CC(C)(O)CC/C=C(\C)C(=O)O[C@H]1[C@H](O)[C@@H](CO)O[C@@H](OC(=O)[C@]23CCC(C)(C)CC2C2=CCC4[C@@]5(C)CC[C@H](O[C@@H]6O[C@H](CO[C@@H]7OC[C@H](O)[C@H](O)[C@H]7O[C@@H]7OC[C@@H](O)[C@H](O)[C@H]7O)[C@@H](O)[C@H](O)[C@H]6O)C(C)(C)C5CC[C@@]4(C)[C@]2(C)CC3)[C@@H]1OC1OC(C)C(O[C@@H]2OC[C@@H](O)[C@H](O[C@@H]3OC[C@@H](O)[C@H](O)[C@H]3O)[C@H]2O)C(O)C1O (stereo not given in full),max response,CRL-7250,-5.86%
same,max response,HEK293,0.313%
same,outcome,HaCat,inactive
same,max response,KB-3-1,-0.269%
same,outcome,NIH3T3,inactive
COc1cc2c(cc1OC)[C@@]13CCN4CC5=CCO[C@H]6CC(=O)N2[C@H]1[C@H]6[C@H]5C[C@H]43,max response,CRL-7250,-0.912%
same,max response,HEK293,-25.1%
same,max response,HaCat,-7.03%
same,max response,KB-3-1,8.18% and 2.14%
same,max response,NIH3T3,1.02%
